Assay results published in PubChem BioAssay (Tox21).
Where “and” joins values, the source holds several entries; their conditions need not be identical. Equal entries are not always repeated. Results filed as inconclusive are left out. Where a call stands in place of a potency, no number is given. Unmarked numbers belong to inactive results. Calls of active or inactive are those of the source. The call rests on the fitted dose curve; in most records, active means well fitted inhibition curve with a large enough effect in the repeat runs; inconclusive means weak or mixed curves, or effect the other way; inactive means no such curve, though single readings can be large or run the other way.

target: Nuclear receptor ROR-gamma (Homo sapiens) (UniProt P51449); assay: qHTS assay to identify small molecule antagonists of the retinoid-related orphan receptor gamma (ROR-gamma) signaling pathway (AID 1159521; further: nearly all actives have a fitted effect of over 50% in size; on activity change, negative = inhibition: top concentration of the series differs between compounds); details: Tet-on RORgamma CHO cells, RORE-luciferase, 16 h; series mostly up to 92.4 µM
Source text: U.S. Tox21 Program National Center for Advancing Translational Sciences [NCATS] NIH Chemical Genomics Center [NCGC] U.S. Environmental Protection Agency [EPA] National Institutes of Environmental Health Sciences [NIEHS] National Toxicology Program [NTP] U.S. Food and Drug Administration [FDA] Tox21 Assay Overview: Nuclear steroid hormone receptors are involved in many biological processes including inflammatory responses, cell proliferation, and apoptosis. Environmental factors or compounds disrupting these nuclear receptor pathways and gene expression may promote susceptibility to immunotoxicants and autoimmune diseases. One important group of these expression factors are the retinoid-related orphan receptors. To assess compounds that may interfere with the retinoid-related orphan receptor gamma (ROR-gamma) transcription factor, a cell-based luciferase assay was used. The CHO cell-based assay utilizes a TET-inducible ROR expression factor and ROR response element-LUC reporter gene. Reporter gene activity was induced using Doxycycline Hyclate and measured after 16 hr incubation. Tet-on ROR gamma CHO cells were used to screen against the Tox21 10K compound library for ROR gamma antagonists by quantification of decreased reporter gene activity in terms of decreased luminescence.
Tox21 Assay Protocol Summary: Tet-on ROR gamma CHO cells were dispensed at 1,000 cells in 4 uL of culture medium per well into white wall/solid bottom 1536-well plates using a Multidrop Combi (Thermo Scientific, Waltham, MA) dispenser. Following incubation at 37 C and 5% CO2 for 4 hr, 23 nL of compounds dissolved in DMSO, positive controls or DMSO only were transferred by a Pintool station (Kalypsys, San Diego, CA) and after 2 hr incubation at 37 C, one ul of 1 uM (final concentration) of Doxycycline Hyclate was added to all the wells by using a Flying Reagent Dispenser (FRD) (Aurora Discovery, San Diego, CA). After 16 hr incubation at 37 C and 5% CO2, 5 uL of ONE-Glo reagent (Promega Corporation, Madison, WI) was added to each assay plate using FRD. After 30 min incubation at room temperature, luminescence was quantified on a ViewLux plate reader (Perkin Elmer, Waltham, MA).
Potency means the concentration at half of the fitted maximal effect.

SMILES	Potency	activity change, negative = inhibition
Cc1ccc2c(C)cccc2c1	inactive	
Nc1c(Br)cc(Br)c2c1C(=O)c1ccccc1C2=O		13.2% [at 19 µM]
CC(C)c1ccc(OP(=O)(Oc2ccc(C(C)C)cc2)Oc2ccc(C(C)C)cc2)cc1	27.5 µM (active) and 30.6 µM (active)	
c1ccc2c(c1)sc1ccccc12	inactive	
CC(C)OC(=O)Cc1ccccc1	inactive	
Oc1cccc(Cl)c1	inactive	
CC(C)(C)NCC(O)c1cc(Cl)c(N)c(C(F)(F)F)c1 (stereo not given)	inactive	
COc1ccc2c(c1OC)C(=O)O[C@H]2[C@@H]1c2cc3c(cc2CCN1C)OCO3	inactive	
CCC1(CC)C(=O)NC(=O)NC1=O	inactive	
CCC1(CCC(C)C)C(=O)NC(=O)NC1=O	inactive	
C[C@]12C=CC3=C4CCC(=O)C=C4CC[C@H]3[C@@H]1CC[C@@H]2O	inactive	
COc1cc(C[C@@H](C)N)c(OC)cc1Br	inactive	
CC(C)[C@@H](C(=O)O[C@@H](C#N)c1cccc(Oc2ccccc2)c1)c1ccc(Cl)cc1	17.5 µM (active)	
C[Si](Cn1cncn1)(c1ccc(F)cc1)c1ccc(F)cc1	31.6 µM (active) and 43.3 µM (active)	
C=CCOCC1CO1 (stereo not given)	inactive	
CN[C@@H](C)[C@H](O)c1ccccc1	inactive	
O=C(O)c1ccc(=O)[nH]c1	inactive	
CC(C)(C)N(NC(=O)c1ccc(Cl)cc1)C(=O)c1ccccc1	inactive	
CCNC(=O)NC(=O)/C(C#N)=N/OC	inactive	
CC(O)CN1CCN(CC(=O)[O-])CCN(CC(=O)[O-])CCN(CC(=O)[O-])CC1.[Gd+3] (stereo not given)	inactive	

SMILES	Potency	activity change, negative = inhibition
CN(C)C(=O)Nc1cccc(OC(=O)NC(C)(C)C)c1	inactive	
CC(C)(C)c1ccc(CCOc2ncnc3ccccc23)cc1	inactive	
O=C1c2ccccc2C(=O)N1SC(Cl)(Cl)Cl	6.03 µM (active) and 7.7 µM (active)	
CCCCOC(=O)CCC(=O)OCCCC	inactive	
O=C(O)C(O)C(O)C(=O)O (stereo not given)	inactive	
O=S(=O)(c1ccccc1)c1ccccc1	inactive	
COCc1cnc(C2=NC(C)(C(C)C)C(=O)N2)c(C(=O)O)c1 (stereo not given)	inactive	
COc1cc(CC(C)N)c(OC)cc1Br (stereo not given)	inactive	
CON(C)C(=O)Nc1ccc(Cl)cc1	inactive	
Nc1ccccc1C(=O)OCCc1ccccc1	inactive	
C[N+]1(CCF)[C@@H]2CC[C@H]1CC(OC(=O)C(O)(c1ccccc1)c1ccccc1)C2 (stereo not given in full)	inactive	
FC(Cl)(Cl)C(F)(Cl)Cl	inactive	
CCCCC1C(=O)NC(=O)N(C2CCCCC2)C1=O (stereo not given)	inactive	
CCC(C)(C)c1ccc(O)c(C(C)(C)CC)c1	60.4 µM (active) and 48.6 µM (active)	
CCCCC(CC)COC(=O)c1c(Br)c(Br)c(Br)c(Br)c1C(=O)OCC(CC)CCCC (stereo not given)	inactive	
NC(=S)c1c(Cl)cccc1Cl	inactive	
Cc1nc2ccccc2c(=O)n1-c1ccccc1Cl	inactive	
C[N+]1(CCC(C(N)=O)(c2ccccc2)c2ccccc2)CCCCC1	inactive	
CCOC(C(=O)OCCN(C)C)(c1ccccc1)c1ccccc1	inactive	
N#CC(C#N)=C(C#N)C#N	inactive	
